Assay outcomes as filed in PubChem BioAssay.
PriA SSB inh = inhibitors of Klebsiella pneumoniae PriA binding to SSB C-terminal tail. 0.6% of 430,000 active. AID 1272365. inhibition, % at 33 µM. AlphaScreen SSBct-PriA binding, biotinylated peptide; in the data active = inhibition mostly above about 37%, no sharp cut-off; inactive = mostly below about 20%;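 also: plate controls were negative control peptide for no effect and reference peptide for full effect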
Mtb hypoxia rep = reduces hypoxia-regulated biosensor signal in M. tuberculosis. fluorescence inhibition, % (no concentration beside the values). M. tuberculosis hypoxia-regulated fluorescent reporter, fluorescence. 0.1% of 300,000 active; in the data active = fluorescence inhibition mostly above about 23%, no sharp cut-off; inactive = mostly below about 17%
RN4220 kill = S. aureus RN4220 growth inhibition | 0.33% of 330,000 active | inhibition, % (concentration not given with the values) | AID 1259311 | OD600, 16 h; in the data active = inhibition above about 85%;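 also: plate controls were untreated cells for no effect and reference antibiotic for full effect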
PfHsp40 yeast = rescue of PfHsp40-mediated yeast toxicity. growth rescue, % at 12.5 µM. S. cerevisiae expressing PfHsp40, growth rescue, ATP luminescence. 0.68% of 340,000 active; in the data active = growth rescue above about 28%, passing the limit was not always enough;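 also: yeast W303a lacking pdr1 and pdr3 grown in galactose medium; growth measured after three days at 30 °C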
DUSP3 inh = inhibitors of human VHR1 phosphatase (DUSP3). P51452. recombinant VHR phosphatase, pNPP absorbance. inhibition, % at 13.3 µM. 0.52% of 290,000 active; in the data active = inhibition above about 50%
Target sequence (P51452 whole entry, looked up): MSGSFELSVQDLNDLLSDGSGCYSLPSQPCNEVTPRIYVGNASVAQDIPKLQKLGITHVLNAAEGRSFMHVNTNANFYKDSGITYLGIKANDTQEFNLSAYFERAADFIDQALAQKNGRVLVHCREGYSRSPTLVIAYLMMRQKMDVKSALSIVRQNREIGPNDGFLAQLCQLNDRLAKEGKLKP
Sa ugtP lethal = growth inhibition of S. aureus ugtP deletion strain; S. aureus RN4220 ugtP deletion, OD600 growth, 16 h; growth inhibition, % (test concentration not listed); 0.54% of 330,000 active; AID 1259309; in the data active = growth inhibition above about 68%;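 also: plate controls were untreated wells for no effect and antibiotic for full effect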
* hit, by the source's call; . = not tested or not shown. Hits are enriched below; roughly 1.8% of the tested compounds scored in any of these assays.

SMILES	PriA SSB inh	Mtb hypoxia rep	RN4220 kill	PfHsp40 yeast	DUSP3 inh	Sa ugtP lethal
CCCCCCn1c(=O)c(C(=O)Nc2cnccn2)c(O)c2ccccc21	-5	.	35	-2	-8	92*
CN(C)S(=O)(=O)c1cccc(NC(=O)COC(=O)c2ccc3c(c2)OCO3)c1	1	13	4	-1	-7	17
O=C1NC(=S)SC1=Cc1ccc(F)cc1	-2	2	90*	2	.	92*
CCOc1ccc2nc(N(CCCN(C)C)C(=O)c3ccc(S(=O)(=O)N4CCCC4)cc3)sc2c1	14	6	2	0	18	5
Cc1cc(NC(=O)c2cccn(Cc3c(F)cccc3Cl)c2=O)c2ccccc2n1	-9	.	.	.	.	.
CC1(C)SC2C(NC(=O)COc3ccccc3)C(=O)N2C1C(=O)OCc1ccccc1 (configuration not stated)	.	-4	100*	.	.	100*
CCNc1ccc(C(=O)OCC)cc1NC(=O)c1cc(S(=O)(=O)N2CCOCC2)ccc1C	-7	-4	-1	113*	8	2
N#C/C(=C/c1cn[nH]c1-c1ccccc1)C(=O)Nc1ccccc1O	-20	.	.	.	.	.
O=S1(=O)[C@H]2C[C@@H]3C=C[C@@]2(CN1Cc1cccc(C(F)(F)F)c1)O3	-11	5	-7	0	13	7
Cc1ccc(Cl)cc1NC(=O)C(=O)NCc1ccc2c(c1)OCO2	-16	.	.	.	.	.
Clc1ccccc1-c1nnc(-c2cc3ccccc3o2)o1	6	.	.	.	.	.
Nc1nc(-c2csc(N)n2)cs1	46*	.	.	.	.	.
CC(=O)N1c2ccc(C)cc2Sc2c1ccc1ccccc21	-5	19	4	30*	.	70
Cc1ccc(C)c(NS(=O)(=O)c2ccc3c(c2)NC(=O)CCS3)c1	8	15	65	-1	-18	28
O=C(CSc1nnc(-c2ccccc2)n1Cc1ccccc1)NNC(=O)c1ccccc1O	-2	.	14	166*	6	3
Cc1cnnn1-c1ccc(C(=O)Nc2ccc(Cl)cc2Cl)cc1	-1	.	.	.	.	.
C/C=C(\C)C(=O)Nc1cccc(C2=NOC3(C2)C[C@@H](C(N)=O)N(C(=O)c2ccccc2C(=O)c2ccccc2)C3)c1 (some centres not stated)	1	.	.	51*	11	.
O=C(COC(=O)c1ccc(Br)o1)NCc1ccc2c(c1)OCO2	-10	12	-2	0	.	6
O=c1c2ccccc2nc(/C=C/c2ccc([N+](=O)[O-])o2)n1-c1ccc(O)cc1	-8	5	99*	-2	-11	100*
O=C(CCC1CCCN(C(=O)c2cc(C3CC3)[nH]n2)C1)N1CCN(c2ccccn2)CC1 (configuration not stated)	2	-1	7	1	52*	1
Cc1ccc(NC(=S)N/N=C/c2ccc([N+](=O)[O-])s2)cc1	.	.	.	211*	32	.
COc1ccc(C(=O)Nc2nc3c(s2)CCCC3C(=O)NCc2ccccc2OC)cc1 (configuration not stated)	16	.	.	.	.	.
O=S(=O)(NCC1COC2(CCCCC2)O1)c1ccc2c(c1)CCCC2 (configuration not stated)	-13	.	.	.	.	.
C=CS(=O)(=O)c1sc(Cl)c(N2CCOCC2)c1[N+](=O)[O-]	-11	-3	3	482*	8	-1
CC1=CC(c2ccccc2)n2nc(N3C(=O)C4CC=CCC4C3=O)nc2N1 (configuration not stated)	-5	19	4	-1	57*	7
SMILES	PriA SSB inh	Mtb hypoxia rep	RN4220 kill	PfHsp40 yeast	DUSP3 inh	Sa ugtP lethal
CC1=Nc2ccccc2C1=Cc1c(N)n2c(S(=O)(=O)C(C)C)nsc2nc1=O	-5	.	.	.	.	.
Oc1c(CN2CCOCC2)cc(COCc2ccccc2)c2cccnc12	93	9	6	65*	-6	3
Cc1ccc(-c2cc(N3CCOCC3)c3cc(NC(=O)COc4ccccc4)ccc3n2)cc1	-6	.	.	.	.	.
Cc1cc(NC(=O)CN2C(=O)NC3(CCC(C)CC3)C2=O)no1 (configuration not stated)	-10	-10	3	-1	51*	2
COc1ccccc1C1CCN(C(=O)c2cccs2)CC1	-12	-5	8	0	9	21
COc1ccc(/C=C2\SC(=O)NC2=S)cc1OC	2	16	71	143*	2	65
COc1cc(OC)c2c(C)cc(=O)oc2c1C(CCN1CCOCC1)c1ccc(N(C)C)cc1 (configuration not stated)	45*	9	5	2	18	2
Oc1ccccc1NCC(O)Cn1ccc2ccccc21 (configuration not stated)	59*	16	25	-1	36	6
